Assay results as given in PubChem BioAssay (Tox21).
Results filed as inconclusive are left out. Activity calls are given as the source filed them. Calls follow the shape of the dose curve; as a rule, active = well fitted cell-killing curve with a large enough effect in the repeat runs; inconclusive = weak or mixed curves, or effect the other way; inactive = flat fitted curve, though single readings scatter.

Test: cAMP Responsive Elements (CRE) small molecule antagonists, cell-based qHTS assay: qHTS cell viability counter screen (AID 2060913); also: nearly all actives have a fitted effect of over 40% in size
Conditions: CRE-bla HEK293T viability, CellTiter-Glo luminescence, 5 h; series mostly up to 92.4 µM; viability change, negative = cytotoxic: at the top concentration
From the text: U.S. Tox21 Program National Center for Advancing Translational Sciences [NCATS] Division of Preclinical Innovation [DPI] U.S. Environmental Protection Agency [EPA] National Institutes of Environmental Health Sciences [NIEHS] National Toxicology Program [NTP] U.S. Food and Drug Administration [FDA] Tox21 Assay Overview: CREB (cyclic-AMP Responsive Element Binding Protein) is a cellular transcription factor. It binds to certain DNA sequences called cAMP Responsive Elements (CRE) and regulates the transcription of the genes. […] This cell line can be used to find agonists/antagonists of the cyclic AMP signaling pathway. The activation of the report gene under culture conditions can be detected by fluorescence intensity. This cell line has been used to screen the Tox21 10K compound library to identify agonists that induce oxidative stress. The cytotoxicity of the Tox21 compound library against the CRE-bla cell line was tested in parallel by measuring the cell viability using CellTiter-Glo assay (Promega, Madison, WI) in the same wells.
Tox21 Assay Protocol Summary: CRE-bla Hek 293T cells were suspended in assay medium (DMEM containing 10% dialyzed FBS, 0.1 mM NEAA, 1 mM sodium pyruvate and 25 mM HEPES) and dispensed at 2,000 cells/4 uL /well into 1536-well black wall/clear bottom plates using a Multidrop Combi (ThermoFisher Scientific, Waltham, MA) dispenser. After the assay plates were incubated at 37 C/5% CO2 for 18 hrs, 23 nL of compounds dissolved in DMSO, positive controls or DMSO only was transferred to the assay plate by a pintool workstation (Kalypsys, San Diego, CA), followed by addition of 1 uL of 1.25uM NKH477 (0.25 uM as final concentration) in assay medium using a Flying Reagent Dispenser (Aurora Discovery, San Diego, CA). The plates were incubated at 37 C and 5% CO2 for 3 hrs. Then 1 uL of LiveBLAzer B/G FRET substrate (Invitrogen, Carlsbad, CA) was added to each well using Bioraptr Flying Reagent Dispenser (FRD, Aurora Discovery, San Diego, CA). The plates were incubated at room temperature for 2 h, then fluorescence intensities were measured using an Envision plate reader (PerkinElmer, Shelton, CT) at Excitation 405nm, Emission 460nm and 530nm. The % activity was determined from the ratio of 460nm/530nm. For cell viability readout that measures cytotoxicity, 4 uL /well of CellTiter-Glo reagent was added into the assay plates using Bioraptr FRD. After 30 min incubation at room temperature, the luminescence intensity in the assay plates was measured using a ViewLux (PerkinElmer, Shelton, CT) plate reader.
% is scaled to controls: 0 for no effect and ±100 for the full control effect.

| Compound | viability change, negative = cytotoxic | Potency |
| --- | --- | --- |
| CC(C)(C)C(=O)C(=O)O | 12.7% (inactive) | – |
| CCCCCC=CCC=CCCCCCCCC(=O)OCC | -2.11% [at 42.5 µM] (inactive) | – |
| CCCCC(CC)CN1CN(CC(CC)CCCC)CC(C)(N)C1 (stereo not given) | -1.23% [at 42.5 µM] (inactive) | – |
| CC(CC(=O)Cl)CC(C)(C)C (stereo not given) | 17.6% (inactive) | – |
| CC(=O)OCC(C)C | 3.77% (inactive) | – |
| COC(=O)c1ccccc1OC | 4.57% (inactive) | – |
| CC(Oc1cc(Cl)ccc1Cl)C(=O)O (stereo not given) | 2.71% (inactive) | – |
| O=NN(CCCl)C(=O)NCCCl | 0.0585% [at 42.5 µM] (inactive) | – |
| O=C(c1ccccc1)c1ccc(O)cc1 | -12.6% (inactive) | – |
| CC(C)(C)c1cc(CCC(=O)NCCCCCCNC(=O)CCc2cc(C(C)(C)C)c(O)c(C(C)(C)C)c2)cc(C(C)(C)C)c1O | -1.69% (inactive) | – |
| CNS(=O)(=O)CCc1ccc2[nH]cc(C3CCN(C)CC3)c2c1 | -3.04% [at 42.5 µM] (inactive) | – |
| O=C(NC(Cc1cc(=O)[nH]c2ccccc12)C(=O)O)c1ccc(Cl)cc1 (stereo not given) | 0.173% [at 42.5 µM] (inactive) | – |
| CC/C=C\CC/C=C/CO | 4.42% (inactive) | – |
| NCC(=O)O | -2.51% [at 18.9 µM] (inactive) | – |
| Cc1noc(NS(=O)(=O)c2ccc(N)cc2)c1C | – | inactive |
| CN(C)CCOc1ccccc1Cc1ccccc1 | -10.7% [at 42.5 µM] (inactive) | – |
| NC(Cc1c[nH]c2ccccc12)C(=O)O (stereo not given) | 16.1% [at 42.5 µM] (inactive) | – |
| CCOC(=O)C(=O)CCCCCCl | -0.234% [at 42.5 µM] (inactive) | – |
| Cc1cccc(CN2CCN(C(c3ccccc3)c3ccc(Cl)cc3)CC2)c1 (stereo not given) | -8.6% [at 42.5 µM] (inactive) | – |
| COc1cc2nc(N3CCN(C(=O)C4CCCO4)CC3)nc(N)c2cc1OC (stereo not given) | 0.494% [at 42.5 µM] (inactive) | – |

| Compound | viability change, negative = cytotoxic | Potency |
| --- | --- | --- |
| CCCCC/C=C\C/C=C\CCCCCCCC(=O)OC | – | inactive |
| Cc1cccc(O)c1N | 7.28% (inactive) | – |
| O=C(Cl)c1cccc([N+](=O)[O-])c1 | 4.88% (inactive) | – |
| O=C(O)CC(=O)O | 3.73% (inactive) | – |
| COc1ccc([C@@H]2Sc3ccccc3NC(=O)[C@@H]2O)cc1 | 12.1% [at 42.5 µM] (inactive) | – |
| COC(=O)CC(=O)OC | – | inactive |
| COc1cc(C(=O)N2CCOCC2)cc(OC)c1OC | 3.35% [at 42.5 µM] (inactive) | – |
| CCOC(=O)C1=C[C@]2(CC)CCCN3CCc4c(n1c1ccccc41)[C@@H]32 | -0.897% [at 42.5 µM] (inactive) | – |
| CCCCCCCC/C=C\CCCCCCCC(=O)OC | 3.34% (inactive) | – |
| OCCCCCCCCCCCCBr | -15.6% (inactive) | – |
| Nc1c(CC(=O)O)cccc1C(=O)c1ccc(Br)cc1 | 4.34% [at 42.5 µM] (inactive) | – |
| CCCn1cnc2c1c(=O)n(CCCCC(C)=O)c(=O)n2C | 0.469% [at 42.5 µM] (inactive) | – |
| CC(N=C(NC#N)Nc1ccncc1)C(C)(C)C (stereo not given) | -3.93% [at 42.5 µM] (inactive) | – |
| O=C(NO)c1ccccc1 | -2.16% (inactive) | – |
| C#C[C@]1(O)CC[C@H]2[C@@H]3CCc4cc(O)ccc4[C@H]3CC[C@@]21C | – | inactive |
| O=C(N/N=C/c1ccc([N+](=O)[O-])o1)c1ccc(O)cc1 | -9.06% [at 42.5 µM] (inactive) | – |
| CCOC(=O)Nc1ccc2c(c1)N(C(=O)CCN1CCOCC1)c1ccccc1S2 | -0.711% [at 42.5 µM] (inactive) | – |
| Oc1cccc2cc3cccc(O)c3c(O)c12 | -11.1% (inactive) | – |
| C/C=C(\C)C(=O)OC/C=C(\C)CCC=C(C)C | 12% (inactive) | – |
| CCCOC(=O)CC | -0.41% (inactive) | – |
